Results filed as inconclusive are left out. A call without a number means that no potency is given here. Values without a mark were called inactive. Activity calls are given as the source filed them. Unless noted, calls follow the shape of the dose curve; as a rule, active = well fitted curve in the direction sought with a large enough effect in the repeat runs; inconclusive = weak or mixed curves; inactive = no such curve, though single readings can be large; an effect the other way counts as inactive or inconclusive.
Tests used:
[1] = qHTS assay to identify small molecule agonists of the peroxisome proliferator-activated receptor delta (PPARd) signaling pathway - cell viability counter screen (AID 743211); details: PPARd-bla HEK293H viability, CellTiter-Glo luminescence, 17 h; series mostly up to 62.6 µM; also: nearly all actives have a fitted effect of over 55% in size
Summary of the method: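 Viability was measured as CellTiter-Glo luminescence (30 min, room temperature) in the same wells as the beta-lactamase readout. GeneBLAzer PPARd UAS-bla HEK293H cells received compound after 5 h plating and were incubated 17 h at 37 C.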

[2] = target: Bile acid receptor (Homo sapiens) (UniProt Q96RI1); assay: qHTS assay to identify small molecule antagonists of the farnesoid-X-receptor (FXR) signaling pathway (AID 743217; active = well fitted inhibition curve with a large enough effect in the signal ratio in the repeat runs, not every such curve was filed as active; the % refers to the signal ratio); details: HEK293T FXR-UAS-bla, beta-lactamase ratio, CDCA-stimulated, 16 h; series mostly up to 62.6 µM
Summary of the method: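 Cells carrying a UAS-driven beta-lactamase reporter (GeneBLAzer FXR-UAS-bla HEK 293T) were plated and rested 5 h at 37 °C. Compounds in DMSO were added alongside chenodeoxycholic acid agonist at 50 uM final and left 16 h at 37 °C before FRET substrate readout.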

[3] = qHTS assay to identify small molecule agonists of the farnesoid-X-receptor (FXR) signaling pathway - cell viability counter screen (AID 743218); details: FXR-bla HEK293T viability, CellTiter-Glo luminescence, 16 h; series mostly up to 62.6 µM; also: nearly all actives have a fitted effect of over 45% in size
Summary of the method: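 Cells were seeded, left 5 h at 37 C and 5% CO2, then dosed with compound in DMSO for 16 h. After the beta-lactamase FRET read, CellTiter-Glo was added and luminescence measured 30 min later.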

[4] = target: Bile acid receptor (Homo sapiens) (UniProt Q96RI1); assay: qHTS assay to identify small molecule agonists of the farnesoid-X-receptor (FXR) signaling pathway (AID 743220; active = well fitted activation curve with a large enough effect in the signal ratio in the repeat runs, not every such curve was filed as active; the % refers to the signal ratio); details: HEK293T FXR-UAS-bla, beta-lactamase FRET ratio, 16 h; series mostly up to 62.6 µM
Summary of the method: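 FXR-UAS-bla HEK 293T cells carrying a UAS-driven beta-lactamase reporter were plated for 5 h at 37C/5% CO2, then exposed to DMSO-dissolved Tox21 10K compounds for 16 h at 37C. A LiveBLAzer B/G FRET substrate was loaded for 2 h at room temperature before fluorescence reading.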

[5] = qHTS assay to identify small molecule antagonists of the farnesoid-X-receptor (FXR) signaling pathway - cell viability counter screen (AID 743221; active = well fitted cell-killing curve with a large enough effect in the repeat runs, not every such curve was filed as active; also: nearly all actives have a fitted effect of over 50% in size); details: FXR-bla HEK293T viability, CellTiter-Glo luminescence, 16 h; series mostly up to 62.6 µM
Summary of the method: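 Cytotoxicity counter screen run in the FXR-bla reporter wells: HEK 293T cells exposed to compound with 50 uM (final) chenodeoxycholic acid for 16 h, 37 C, then viability measured by CellTiter-Glo luminescence after 30 min, room temperature.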

[6] = target: Vitamin D3 receptor (Homo sapiens) (UniProt P11473); assay: qHTS assay to identify small molecule agonists of the vitamin D receptor (VDR) signaling pathway (AID 743222; calls by dose curve); details: HEK293T VDR-UAS-bla, beta-lactamase FRET ratio, 16 h; series mostly up to 63.5 µM
Summary of the method: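 Cells carrying a VDR-driven beta-lactamase reporter are seeded at 2,000 per well and rested 4 h. Compounds in DMSO are added for 16 h at 37C, and FRET substrate fluorescence is measured after 2 h at room temperature.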

[7] = target: Vitamin D3 receptor (Homo sapiens) (UniProt P11473); assay: qHTS assay to identify small molecule antagonists of the vitamin D receptor (VDR) signaling pathway (AID 743223; active = well fitted inhibition curve with a large enough effect in the signal ratio in the repeat runs, not every such curve was filed as active; the % refers to the signal ratio); details: VDR-UAS-bla HEK293T, beta-lactamase FRET ratio, 16 h; series mostly up to 61 µM
Summary of the method: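 Antagonist mode: compound added to VDR-bla cells alongside agonist 1alpha,25-dihydroxyvitamin D3 (3 nM final), incubation 16 h at 37C. Read-out is LiveBLAzer FRET fluorescence, 2 h at room temperature.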

[8] = qHTS assay to identify small molecule antagonists of the peroxisome proliferator-activated receptor delta (PPARd) signaling pathway - cell viability counter screen (AID 743213); details: PPARd-bla HEK293H viability, CellTiter-Glo luminescence, 17 h; series mostly up to 62 µM; also: nearly all actives have a fitted effect of over 50% in size; also: potency is read from the fitted curve at half-maximal effect
Summary of the method: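 Cytotoxicity counter screen: CellTiter-Glo luminescence read 30 min after addition, in the same wells as the reporter assay. There, PPARd UAS-bla HEK293H cells (3000/well) were treated 17 h at 37 C with compound and 300 nM L165041.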

[9] = target: Peroxisome proliferator-activated receptor delta (Homo sapiens) (UniProt Q03181); assay: qHTS assay to identify small molecule agonists of the peroxisome proliferator-activated receptor delta (PPARd) signaling pathway (AID 743212; calls by dose curve); details: HEK293H PPARd-UAS-bla, beta-lactamase FRET ratio, 17 h; series mostly up to 62.6 µM
Summary of the method: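 Beta-lactamase reporter read by fluorescence (LiveBLAzer B/G FRET, 2 h, room temperature). Test agents, in DMSO, incubated at 37 C with PPARd-bla HEK293H cells.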

[10] = target: Peroxisome proliferator-activated receptor delta (Homo sapiens) (UniProt Q03181); assay: qHTS assay to identify small molecule antagonists of the peroxisome proliferator-activated receptor delta (PPARd) signaling pathway (AID 743215; active = well fitted inhibition curve with a large enough effect in the signal ratio in the repeat runs, not every such curve was filed as active; the % refers to the signal ratio;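 also: cells stimulated with agonist L165041 at 300 nM final during compound exposure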); details: HEK293H PPARd-UAS-bla, beta-lactamase FRET ratio, antagonist, 17 h; series mostly up to 62 µM
Summary of the method: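 Cells: HEK293H with a UAS-driven beta-lactamase reporter responsive to PPARd. Compounds were co-added with L165041 (300 nM, final) and incubated 17 h at 37 C before a 2 h room-temperature FRET substrate step and fluorescence reading.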

Vitamin D3 receptor (Homo sapiens), sequence (P11473 whole entry, looked up): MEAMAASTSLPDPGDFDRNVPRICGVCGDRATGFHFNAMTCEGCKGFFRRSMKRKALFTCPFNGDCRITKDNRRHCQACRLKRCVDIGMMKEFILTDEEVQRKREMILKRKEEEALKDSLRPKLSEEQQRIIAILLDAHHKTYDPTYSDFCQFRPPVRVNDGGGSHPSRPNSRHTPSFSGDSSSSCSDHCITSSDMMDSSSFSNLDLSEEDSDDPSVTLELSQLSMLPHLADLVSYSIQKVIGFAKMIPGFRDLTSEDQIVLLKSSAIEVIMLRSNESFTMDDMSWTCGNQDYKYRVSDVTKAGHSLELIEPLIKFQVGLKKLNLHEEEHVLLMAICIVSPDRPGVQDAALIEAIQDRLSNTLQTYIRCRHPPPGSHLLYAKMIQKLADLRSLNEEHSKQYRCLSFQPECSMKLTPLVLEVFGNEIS
Bile acid receptor (Homo sapiens), sequence (Q96RI1 whole entry, looked up): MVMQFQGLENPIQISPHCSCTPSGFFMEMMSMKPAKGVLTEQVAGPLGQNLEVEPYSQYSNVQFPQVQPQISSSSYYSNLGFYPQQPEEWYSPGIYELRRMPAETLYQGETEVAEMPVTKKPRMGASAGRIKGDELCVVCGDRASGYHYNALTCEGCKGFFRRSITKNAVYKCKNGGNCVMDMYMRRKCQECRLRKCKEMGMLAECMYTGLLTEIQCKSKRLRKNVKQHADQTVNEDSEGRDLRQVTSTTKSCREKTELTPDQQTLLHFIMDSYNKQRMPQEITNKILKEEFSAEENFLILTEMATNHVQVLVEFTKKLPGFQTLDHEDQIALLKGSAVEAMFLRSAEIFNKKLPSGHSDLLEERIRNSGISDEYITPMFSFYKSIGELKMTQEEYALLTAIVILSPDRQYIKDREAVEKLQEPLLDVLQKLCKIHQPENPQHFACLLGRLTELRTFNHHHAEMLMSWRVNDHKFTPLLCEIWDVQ
Peroxisome proliferator-activated receptor delta (Homo sapiens), sequence (Q03181 whole entry, looked up): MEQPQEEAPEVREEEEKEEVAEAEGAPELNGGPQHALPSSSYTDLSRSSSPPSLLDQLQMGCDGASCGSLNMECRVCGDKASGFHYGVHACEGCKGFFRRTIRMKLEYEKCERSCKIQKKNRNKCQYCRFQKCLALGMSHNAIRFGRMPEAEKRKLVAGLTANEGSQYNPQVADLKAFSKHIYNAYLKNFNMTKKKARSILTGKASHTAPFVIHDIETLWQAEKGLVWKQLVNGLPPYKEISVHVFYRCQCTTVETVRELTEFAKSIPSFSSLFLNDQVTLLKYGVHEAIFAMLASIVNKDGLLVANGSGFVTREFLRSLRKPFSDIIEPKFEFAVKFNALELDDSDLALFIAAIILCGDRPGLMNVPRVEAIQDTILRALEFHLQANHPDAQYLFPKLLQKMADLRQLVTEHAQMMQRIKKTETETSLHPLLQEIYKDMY

SMILES	Potency [1]	outcome [2]	Potency [3]	outcome [4]	Potency [5]	outcome [6]	outcome [7]	Potency [8]	Potency [9]	outcome [10]
Clc1cc(Cl)c2c(c1)N=C1CCCCCN1C2	inactive	inactive	inactive	inactive	inactive	inactive	inactive			
C=C[Si](OCC)(OCC)OCC	inactive		inactive		inactive	inactive	inactive	inactive		
CCC(=O)O[C@]1(C(=O)COC)[C@@H](C)C[C@H]2[C@@H]3CCC4=CC(=O)C=C[C@]4(C)C3(F)[C@@H](O)C[C@@]21C (stereo partly drawn)		inactive	inactive	inactive		inactive	inactive	inactive	inactive	inactive
CCN(CCCCOC(=O)c1ccc(OC)c(OC)c1)C(C)Cc1ccc(OC)cc1 (stereo not drawn)	inactive				inactive		inactive			
CCCCCCCCCCCCCCCCC(=O)O		inactive	inactive	inactive	inactive	inactive		inactive	inactive	inactive
CC(O)CN (stereo not drawn)	inactive		inactive		inactive	inactive	inactive	inactive		
O=C(O)c1cccnc1Nc1cccc(C(F)(F)F)c1	inactive	inactive	inactive	inactive						
CCc1ccc2c(c1)C(=O)c1ccccc1C2=O	inactive				inactive	inactive		inactive		
CC(COc1ccccc1)NC(C)C(O)c1ccc(O)cc1 (stereo not drawn)	inactive		inactive	inactive		inactive				
FC(F)(Cl)C(F)(Cl)Cl	inactive				inactive	inactive	inactive	inactive		
Oc1ccc(CCNCCCCCCNCCc2ccccc2)cc1O		inactive	inactive	inactive	inactive		inactive	inactive	inactive	inactive
CCCC1CCOC(C)S1 (stereo not drawn)	inactive		inactive		inactive	inactive	inactive	4.9 µM (active)		
O=C(O)c1cccc(C(=O)O)c1C(=O)O	inactive		inactive							
O=C(Cl)c1ccc(F)c(Cl)c1			inactive				inactive	inactive	inactive	inactive
CC(=O)Nc1ccn(C2COC(COC(=O)c3ccccc3)O2)c(=O)n1 (stereo not drawn)	inactive				inactive	inactive		inactive		
COc1ccc(CN(CCN(C)C)c2ncccn2)cc1		inactive	inactive	inactive		inactive	inactive	inactive	inactive	inactive
CCCN(C1CCN(C(=O)C2CCNCC2)CC1)[C@@H]1CCc2ccc(OC)cc2C1						inactive	inactive	inactive	inactive	inactive
COc1ccc(C(=O)Nc2ccccc2)cc1[N+](=O)[O-]	inactive	inactive	inactive	inactive	inactive					

Reference: PubChem BioAssay (Tox21)
